Source: PubChem
TDP1 cell CPT: qHTS for Inhibitors of human tyrosyl-DNA phosphodiesterase 1 (TDP1): qHTS in cells in presence of CPT | AID 686979, 2013 | chicken DT40 Tdp1-/-;hTDP1 cells + 20 nM CPT, ATP luminescence, 48 h | 12% of 420,000 active | Potency, µM (series often up to 46.2 µM), usual class: inhibitors; note: nearly all actives have a fitted effect of over 55% in size
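Chicken DT40 Tdp1-/- cells complemented with human TDP1, 400 cells/well, exposed to compounds plus 20 nM camptothecin for at least 48 h at 37 C; viability read as ATP content by CellTiter-Glo luminescence.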
RORgamma inh: qHTS for inhibitors of ROR gamma transcriptional activity. Nuclear receptor ROR-gamma (Mus musculus), P51450. 5.4% of 310,000 active. AID 2551, 2010. Drosophila S2 Gal4-RORgamma UAS-luciferase reporter, 20 h. Potency, µM (titrated, usually from 53.6 µM), usual class: inhibitors; note: nearly all actives have a fitted effect of over 60% in size
Target sequence (P51450 whole entry, looked up, the tested form may be a part): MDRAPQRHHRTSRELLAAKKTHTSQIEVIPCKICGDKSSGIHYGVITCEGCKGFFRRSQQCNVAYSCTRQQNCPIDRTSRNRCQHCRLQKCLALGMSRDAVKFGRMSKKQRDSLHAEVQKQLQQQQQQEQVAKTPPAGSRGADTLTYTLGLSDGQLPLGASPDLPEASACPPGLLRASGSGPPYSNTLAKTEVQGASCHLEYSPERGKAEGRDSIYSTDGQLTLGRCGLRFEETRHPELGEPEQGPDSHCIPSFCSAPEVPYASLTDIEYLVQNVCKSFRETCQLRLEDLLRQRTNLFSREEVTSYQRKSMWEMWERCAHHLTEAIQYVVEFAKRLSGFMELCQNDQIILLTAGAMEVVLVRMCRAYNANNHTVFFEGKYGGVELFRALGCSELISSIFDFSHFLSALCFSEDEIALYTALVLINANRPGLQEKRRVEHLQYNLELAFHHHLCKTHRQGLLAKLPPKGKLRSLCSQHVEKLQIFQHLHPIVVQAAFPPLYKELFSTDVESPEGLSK
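Schneider cells (Drosophila), stable Gal4 DBD–ROR gamma + UAS-luc; 1 hr cmpd preincubation; Cu2+ induction 700 uM final; 20 hr ambient; luminescence.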
ELG1 repair inh: qHTS screen for small molecules that inhibit ELG1-dependent DNA repair in human embryonic kidney (HEK293T) cells expressing luciferase-tagged ELG1. HEK293T ELG1-luciferase reporter, luminescence, 16 h; DNA damage induced by 5-fluorouridine. Potency, µM (top dose mostly 46.1 µM), hits mostly inhibitors. 2.3% of 330,000 active. AID 504467, 2011; note: nearly all actives have a fitted effect of over 55% in size
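5-Fluorouridine DNA damage + compound/DMSO, 2,000 cells/well, 16 h, 37 °C/5% CO2. ONE-Glo, 30 min RT, luminescence. Readout = decrease in reporter signal.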
IL1B secr inh: qHTS for Inhibitors of Inflammasome Signaling: IL-1-beta AlphaLISA Primary Screen; THP-1 LPS/ATP IL-1B secretion, AlphaLISA, 16 h; stronger effect = lower value; activity change, % at 57.5 µM; 4.7% of 360,000 active; AID 743279, 2014; in the data active = activity change below about -50%; inconclusive = mostly about -30% to -49%
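Secreted IL-1B measured by AlphaLISA bead assay after 16 h compound exposure of THP-1 cells; compounds (final up to 57.5 uM) added 1 h before LPS (250 ng/mL) and ATP (1.25 mM) stimulation; lower signal means less secretion.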
Gal4-VP16 FLuc: VP16 counterscreen qHTS for inhibitors of ROR gamma transcriptional activity | AID 2546, 2010 | Potency, µM (doses to about 53.6 µM), actives largely listed as inhibitors | Drosophila S2 Gal4-VP16 UAS-luciferase, luminescence, 20 h | 3.5% of 310,000 active;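 note: Gal4-VP16 expression switched on by copper sulfate through the metallothionein promoter; nearly all actives have a fitted effect of over 50% in size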
DT40 TDP1 no CPT: qHTS for Inhibitors of human tyrosyl-DNA phosphodiesterase 1 (TDP1): qHTS in cells in absence of CPT | DT40 Tdp1-/- hTDP1 cells, no CPT, ATP luminescence, 48 h | Potency, µM (doses to about 46.2 µM), hits mostly inhibitors | 15% of 420,000 active; note: nearly all actives have a fitted effect of over 55% in size
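Growth of hTDP1-complemented DT40 Tdp1-knockout cells is measured by ATP luminescence after at least 48 hr compound exposure at 37 °C, with DMSO substituting for the 20 nM CPT used in the parallel screen.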
A number is an active result; - = inactive; ? = inconclusive; . = no result given; [ ] = dose if it differs, or a comment. Hits are enriched below; roughly 21% of the tested compounds scored in any of these assays. Unless noted, calls come from the whole dose curve; as a rule, active = well fitted curve in the direction sought with a large enough effect; inconclusive = small, poorly fitted or top-dose-only effect, or another doubt; inactive = no such curve, though single readings can be large; an effect the other way counts as inactive or inconclusive.

SMILES	TDP1 cell CPT	RORgamma inh	ELG1 repair inh	IL1B secr inh	Gal4-VP16 FLuc	DT40 TDP1 no CPT
CN(Cc1ccccc1F)C(=O)c1ccc2c(=O)n3c(nc2c1)CCC3	-	.	-	-	.	-
Cc1ccc(S(=O)(=O)N2CCOCC2)cc1C(=O)NCCc1ccc(Cl)cc1	-	.	-	-	.	?
COc1ccc(Cl)c(-c2cc(C(=O)Nc3ccccc3)[nH]n2)c1	23µM	.	.	-51	.	16µM
Cc1cc(/C=N/NC(=O)c2cccc(F)c2)c(C)n1-c1ccccc1	?	5.62µM	?	-	12.6µM	29.1µM
CSCCC(NC(=O)COc1ccccc1)C(=O)NCC1COc2ccccc2O1 (centres undefined)	?	-	-	-	-	-
C=CCNC(=O)c1cc([N+](=O)[O-])cc2c(=O)[nH]c(Nc3ccc(Cl)c(Cl)c3)nc12	.	-	.	.	-	.
COc1ccccc1NC(=O)c1nnn(CC(=O)Nc2cccc(SC)c2)c1N	-	6.3µM	?	-	?	-
CC1CN(c2cc(-c3ccccc3)c3ccccc3n2)CC(C)O1 (centres undefined)	-	-	-	-	-	?
Cc1nc2ccn(Cc3cccs3)c(=O)c2cc1C(=O)NCc1ccccc1	-	.	.	.	.	-
C[C@@H](C(=O)Nc1nc(-c2ccccn2)cs1)N1C(=O)C2CCCCC2C1=O (some centres undefined)	?	13µM	-	-	?	?
CC(C)[C@H](NC(=O)c1ccccc1)C(=O)Nc1ccc2c(c1)OCO2	-	.	?	-	.	-
Cn1c(=O)c(-c2ccccc2)nc2cnc(N3CCOCC3)nc21	-	-	.	.	-	-
O=C(N/N=C/c1c[nH]c2ccccc12)c1cc(Cl)ccc1O	?	5µM	?	-	6.3µM	-
CC(=O)c1c(C(C)=O)c(C)n(-c2nc(-c3cccs3)c(C)s2)c1C	?	-	-	-	-	?
COC(=O)CCS(=O)(=O)c1nc(-c2ccccc2)cc(C(F)(F)F)n1	3.3µM	7.1µM	?	-105	5.6µM	2.3µM
COc1ccc(CCNC(=O)CCOc2ccc(C(C)(C)C)cc2)cc1OC	?	.	.	-	.	?
O=C(OCC(=O)N(Cc1ccccc1)Cc1ccccc1)c1ccccc1O	18µM	.	-	-	.	?
COc1ccc(CCNC(=O)CCCCCN2C(=O)[C@@H]3Cc4ccccc4CN3C2=O)cc1OC	21µM	-	?	-	-	?
CCCCOc1ccc(C(=O)NCC(=O)NNC(=O)C2COc3ccccc3O2)cc1 (centres undefined)	-	.	-	-	.	-
Cc1ccc(CNC(=O)c2ccc(S(=O)(=O)Nc3c(C)n(C)n(-c4ccccc4)c3=O)cc2)cc1	?	-	-	-	-	21µM
CC(C)NC(=O)C(Cc1ccccc1)N1C(=O)c2ccccc2C1=O (centres undefined)	-	-	-	-	-	-
Cc1ccc(-c2nc3ncccc3o2)cc1NC(=S)NC(=O)c1ccco1	-	-	-	-	-	?
Cc1ccn2c(=O)cc(CSc3nnc(NC(=O)c4ccccc4Cl)s3)nc2c1	-	.	.	.	.	?
O=S(=O)(c1ccc(F)cc1)N1CCC2(CC1)OCCO2	-	-	-	-	-	-
Cn1c(=O)[nH]c(=O)c2c1nc(Br)n2CC(O)COc1ccc(Cl)cc1 (centres undefined)	?	-	-	-	-	-
SMILES	TDP1 cell CPT	RORgamma inh	ELG1 repair inh	IL1B secr inh	Gal4-VP16 FLuc	DT40 TDP1 no CPT
O=C(Nc1nccs1)c1ccc2sc([C@H]3C[C@H](O)[C@@H](CO)O3)nc2c1	-	.	.	-	.	?
Cc1ccc(-n2c(CCC(=O)O)ccc2-c2cccs2)cc1Cl	-	.	.	.	.	-
COc1cccc(C(=O)NCc2nc(-c3ccccc3)no2)c1OC	-	.	.	.	.	?
CCOC(=O)N1CCC(=NNC(=O)c2cc3ccccc3cc2O)CC1	-	13µM	-	-	?	-
Cc1sc2ncnc(N/N=C/c3ccccc3O)c2c1C	3.7µM	7.9µM	?	-	16µM	3.3µM
Cc1occc1C(=O)N/N=C/C=C/c1ccc(N(C)C)cc1	?	2.82µM	?	-	3.16µM	?
COc1cccc(Nc2ncc3ncc(=O)n(C[C@H]4CCCO4)c3n2)c1	?	-	.	.	11.2µM	?
CCc1ccccc1NC(=O)Cn1c(=O)n(CCc2ccccc2)c(=O)c2sc3ccccc3c21	-	.	.	.	.	?
CSc1ccc(C2CC(=O)Oc3c2c(=O)n(C)c2ccccc32)cc1 (centres undefined)	-	.	.	.	.	-
COC(=O)C(Cc1ccccc1)NS(=O)(=O)c1cc(Br)ccc1Br (centres undefined)	.	-	.	.	-	.
CCCc1[nH]nc2c1C(c1ccc(OCCN3CCOCC3)c(OCC)c1)C(C#N)=C(N)O2 (centres undefined)	-	-	-	-	-	-
COc1cccc(/C=N/NC(=O)c2ccc(=O)[nH]n2)c1O	23.1µM	?	-	-	-	14.6µM
Cc1ccc2c(CN3CCN(C(=O)c4ccc(Br)cc4)CC3)cc(=O)oc2c1	20.6µM	.	.	.	.	?
COc1cc(CNC(=O)Nc2nnc([C@H]3C[C@H](O)[C@@H](CO)O3)s2)cc(OC)c1OC	-	.	.	-	.	-
O=C(CCNC(=O)c1ccco1)Nc1ccc(Cl)c(C(F)(F)F)c1	-	-	-	-	-	-
O=C(c1ccc2c(c1)N(Cc1ccccc1)C(=O)c1ccccc1S2)N1CCCC1	16.4µM	-	-	-	-	9.2µM
NS(=O)(=O)c1cc(C(=O)Nc2ccc3c(c2)CCC3)ccc1Cl	-	-	?	-67.6	?	?
Cc1ccc(C(=O)N2CCN(C(=O)c3ccccc3)C2c2ccc(N(C)C)cc2)cc1 (centres undefined)	-	-	-	-	-	?
CCC(C)NC(=O)c1ccc(-n2c(-c3ccccc3)cc3c2CCCC3)cc1 (centres undefined)	16µM	.	.	.	.	?
COC(=O)C1=C(C)NC(=S)NC1c1ccc(-c2cccc(Cl)c2)o1 (centres undefined)	-	14µM	?	-	?	-
O=C(NC(c1ccc(F)cc1)c1ccc2ccccc2n1)C1CCN(CCOc2ccc(F)cc2)CC1 (centres undefined)	8.2µM	.	.	?	.	8.2µM
COC(=O)Cn1c(=NC(=O)CCS(=O)(=O)c2ccccc2)sc2c(OC)ccc(OC)c21	21µM	-	-	-	-	?
COc1ccc(-c2nnc(Sc3nc4ccccc4o3)c3ccccc23)cc1	?	-	-	-101	-	20µM
